Data published in the supplement of paper PMC10849652.
Of roughly 7,900 targets only a part is listed; those with a hit were picked by preference. About 0.6% of all pairs of compound and target were hits. Values without a mark were called inactive.

Tests used:
Experiment in all cases: log2 fold change, soluble protein after heating vs DMSO (PISA); higher = thermal stabilisation; K562 cells, 10 uM, 30 min; active = over 0.2 and 3.5 SD of the protein, either way, in both replicates (recomputed)
vemurafenib = compound: CCCS(=O)(=O)Nc1ccc(F)c(C(=O)c2c[nH]c3ncc(-c4ccc(Cl)cc4)cc23)c1F [vemurafenib]
Method in brief: (§1)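 K562 cells (2×10^6 cells/mL) were treated with 10 μM compound for 30 min, and aliquots were heated for 3 min over 48°C-58°C. Pooled aliquots were extracted in PBS with 0.5% NP-40 at 4°C, and the supernatant after 21,000xg for 90 min was measured by TMTpro 16plex LC-MS/MS with channel sums equalised. Reported thermal stability, relative to control samples and from duplicates, is a log2 fold change.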

barasertib = compound: CCN(CCCOc1ccc2c(Nc3cc(CC(=O)Nc4cccc(F)c4)[nH]n3)ncnc2c1)CCOP(=O)(O)O [barasertib]
Method in brief: as §1

[1] = compound: CN(C)CC(=O)Nc1ccc2[nH]c(=O)c3ccccc3c2c1
Method in brief: as §1

rosiglitazone = compound: CN(CCOC1=CC=C(C=C1)C[C@H]2C(=O)NC(=O)S2)C3=CC=CC=N3 (racemic) [rosiglitazone]
Method in brief: as §1

[2] = compound: CCCc1cc(C)[nH]c(=O)c1CNC(=O)c1cc(-c2ccnc(N3CCN(C)CC3)c2)cc2c1cnn2C(C)C
Method in brief: as §1

givinostat = compound: CCN(CC)Cc1ccc2cc(COC(=O)Nc3ccc(C(=O)NO)cc3)ccc2c1 [givinostat]
Method in brief: as §1

[3] = compound: CCn1c(C(=O)N(C2CC2)C2CC2)cc2c3c(ncn3C)c(Nc3cc(C)n(C)n3)nc21
Method in brief: as §1

[4] = compound: CC1=C(C=C(C=C1)NC(=O)C2=CC(=CC=C2)N(C)C)NC(=O)C3=CC=C(C=C3)O
Method in brief: as §1

[5] = compound: CC1=CC=C(C=C1)SC2=C3C=C(SC3=CN=C2)C(=O)N
Method in brief: as §1

[6] = compound: CC1=NC(=CC=C1)C2=C(N=C(N2)C(C)(C)C)C3=CC4=NC=CN=C4C=C3
Method in brief: as §1

[7] = compound: CCCS(=O)(=O)Nc1ccc(F)c(C(=O)c2c[nH]c3ncc(Cl)cc23)c1F
Method in brief: as §1

[8] = compound: CC[C@@H]1C(=O)N(C)c2cnc(Nc3ccc(C(=O)NC4CCN(C)CC4)cc3OC)nc2N1C1CCCC1
Method in brief: as §1

volasertib = compound: CC[C@@H]1C(=O)N(C)c2cnc(Nc3ccc(C(=O)N[C@H]4CC[C@H](N5CCN(CC6CC6)CC5)CC4)cc3OC)nc2N1C(C)C [volasertib]
Method in brief: as §1

[9] = compound: CCn1cc(-c2ccnc3[nH]c(-c4cccc(CN(C)C)c4)cc23)c(-c2ccc(NC(=O)N(C)C)cc2)n1
Method in brief: as §1

[10] = compound: CN1CCC(CNc2ccc3ncc(-c4cccc(OC(F)(F)F)c4)n3n2)CC1
Method in brief: as §1

[11] = compound: CC1=C(C=C(C=C1)NC(=O)C2=CC(=CC=C2)C(C)(C)C#N)NC3=CC4=C(C=C3)N=CN(C4=O)C
Method in brief: as §1

Nexturastat A = compound: CCCCN(Cc1ccc(C(=O)NO)cc1)C(=O)Nc1ccccc1 [Nexturastat A]
Method in brief: as §1

[12] = compound: CC[C@H](C)N1C=C(C2=C(C=C(C=C21)C3=CN=C(C=C3)N4CCNCC4)C(=O)NCC5=C(C=C(NC5=O)C)C)C
Method in brief: as §1

epoxomicin = compound: CC[C@H](C)[C@@H](C(=O)N[C@@H]([C@@H](C)O)C(=O)N[C@@H](CC(C)C)C(=O)[C@]1(CO1)C)NC(=O)[C@H]([C@@H](C)CC)N(C)C(=O)C [epoxomicin]
Method in brief: as §1

[13] = compound: CN1C2=C(C3=C1C(=O)N(N=C3)CC4=CC(=CC=C4)N)SC(=C2)S(=O)C
Method in brief: as §1

UniProt O94913, sequence (O94913 whole entry, looked up): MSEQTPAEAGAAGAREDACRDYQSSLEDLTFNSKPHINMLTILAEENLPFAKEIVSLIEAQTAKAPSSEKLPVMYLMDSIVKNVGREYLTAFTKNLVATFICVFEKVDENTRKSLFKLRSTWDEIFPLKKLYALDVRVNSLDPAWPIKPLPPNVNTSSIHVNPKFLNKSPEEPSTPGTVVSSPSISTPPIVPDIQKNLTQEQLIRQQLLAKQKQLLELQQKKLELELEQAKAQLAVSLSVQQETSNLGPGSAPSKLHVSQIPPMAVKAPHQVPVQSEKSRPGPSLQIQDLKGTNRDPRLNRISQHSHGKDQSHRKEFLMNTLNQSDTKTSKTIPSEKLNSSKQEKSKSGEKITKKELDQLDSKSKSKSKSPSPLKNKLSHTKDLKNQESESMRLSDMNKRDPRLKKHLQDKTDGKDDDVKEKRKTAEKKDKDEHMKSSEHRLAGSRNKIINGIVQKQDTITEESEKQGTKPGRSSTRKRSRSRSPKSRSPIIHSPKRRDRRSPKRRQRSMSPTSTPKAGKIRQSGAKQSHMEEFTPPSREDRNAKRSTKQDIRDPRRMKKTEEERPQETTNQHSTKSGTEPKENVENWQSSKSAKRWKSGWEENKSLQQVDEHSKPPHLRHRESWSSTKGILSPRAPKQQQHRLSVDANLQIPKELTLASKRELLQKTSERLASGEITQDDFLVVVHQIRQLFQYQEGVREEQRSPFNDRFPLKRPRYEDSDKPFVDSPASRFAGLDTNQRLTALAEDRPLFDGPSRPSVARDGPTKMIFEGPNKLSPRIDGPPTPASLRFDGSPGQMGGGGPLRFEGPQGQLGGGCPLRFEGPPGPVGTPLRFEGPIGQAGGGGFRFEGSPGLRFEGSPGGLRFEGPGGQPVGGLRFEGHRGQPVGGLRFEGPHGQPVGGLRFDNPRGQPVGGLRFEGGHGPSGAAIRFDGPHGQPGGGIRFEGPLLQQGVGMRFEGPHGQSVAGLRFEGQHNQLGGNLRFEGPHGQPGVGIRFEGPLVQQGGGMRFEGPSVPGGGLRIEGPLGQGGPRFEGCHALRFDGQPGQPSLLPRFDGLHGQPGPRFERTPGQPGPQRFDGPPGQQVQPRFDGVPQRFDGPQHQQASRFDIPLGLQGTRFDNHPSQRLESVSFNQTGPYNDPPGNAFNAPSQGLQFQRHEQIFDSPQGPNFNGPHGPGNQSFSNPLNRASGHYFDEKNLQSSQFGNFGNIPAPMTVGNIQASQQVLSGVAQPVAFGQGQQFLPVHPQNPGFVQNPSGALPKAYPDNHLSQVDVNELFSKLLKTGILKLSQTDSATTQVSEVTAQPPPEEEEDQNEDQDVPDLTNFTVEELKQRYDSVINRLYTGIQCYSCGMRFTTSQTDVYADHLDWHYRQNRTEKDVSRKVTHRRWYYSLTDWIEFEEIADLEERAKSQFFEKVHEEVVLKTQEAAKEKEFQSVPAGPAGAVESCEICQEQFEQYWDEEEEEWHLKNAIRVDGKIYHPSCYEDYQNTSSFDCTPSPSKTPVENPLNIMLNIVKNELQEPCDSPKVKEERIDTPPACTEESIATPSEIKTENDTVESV
UniProt P11309, sequence (P11309 whole entry, looked up): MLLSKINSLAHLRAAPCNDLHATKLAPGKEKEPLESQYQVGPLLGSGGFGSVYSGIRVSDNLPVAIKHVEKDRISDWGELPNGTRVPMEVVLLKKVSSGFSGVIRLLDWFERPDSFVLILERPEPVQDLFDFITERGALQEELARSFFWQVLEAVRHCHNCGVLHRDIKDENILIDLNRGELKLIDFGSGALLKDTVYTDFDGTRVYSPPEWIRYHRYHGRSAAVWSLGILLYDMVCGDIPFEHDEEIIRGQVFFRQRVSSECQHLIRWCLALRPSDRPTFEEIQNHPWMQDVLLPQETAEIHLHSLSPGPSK
UniProt P28065, sequence (P28065 whole entry, looked up): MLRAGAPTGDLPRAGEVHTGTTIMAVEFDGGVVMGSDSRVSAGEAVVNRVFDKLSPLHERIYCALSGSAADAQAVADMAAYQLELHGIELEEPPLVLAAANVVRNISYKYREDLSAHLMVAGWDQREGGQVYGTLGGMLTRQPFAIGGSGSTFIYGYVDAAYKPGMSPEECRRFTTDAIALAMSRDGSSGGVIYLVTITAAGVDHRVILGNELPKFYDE
UniProt P27815, sequence (P27815 whole entry, looked up): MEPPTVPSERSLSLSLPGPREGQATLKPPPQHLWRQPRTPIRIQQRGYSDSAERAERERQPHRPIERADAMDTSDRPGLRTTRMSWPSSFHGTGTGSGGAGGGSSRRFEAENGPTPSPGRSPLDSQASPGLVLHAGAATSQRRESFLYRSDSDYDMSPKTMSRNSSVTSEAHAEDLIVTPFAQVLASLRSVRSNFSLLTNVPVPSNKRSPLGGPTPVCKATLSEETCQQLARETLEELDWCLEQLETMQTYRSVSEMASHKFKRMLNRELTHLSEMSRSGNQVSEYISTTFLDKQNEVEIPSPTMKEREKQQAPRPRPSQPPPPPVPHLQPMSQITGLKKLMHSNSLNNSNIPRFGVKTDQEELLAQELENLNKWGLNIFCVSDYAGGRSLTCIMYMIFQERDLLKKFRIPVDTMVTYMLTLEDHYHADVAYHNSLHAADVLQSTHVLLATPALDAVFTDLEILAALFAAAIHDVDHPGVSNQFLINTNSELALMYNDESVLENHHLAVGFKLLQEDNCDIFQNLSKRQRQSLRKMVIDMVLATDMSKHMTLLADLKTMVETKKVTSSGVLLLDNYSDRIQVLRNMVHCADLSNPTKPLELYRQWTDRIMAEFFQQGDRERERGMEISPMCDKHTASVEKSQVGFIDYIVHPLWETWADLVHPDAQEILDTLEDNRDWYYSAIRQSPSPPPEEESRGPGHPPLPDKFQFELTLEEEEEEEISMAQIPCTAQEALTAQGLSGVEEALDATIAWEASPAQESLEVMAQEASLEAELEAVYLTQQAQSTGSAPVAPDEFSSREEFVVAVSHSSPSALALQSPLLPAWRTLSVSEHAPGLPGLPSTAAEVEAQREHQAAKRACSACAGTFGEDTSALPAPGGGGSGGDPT
UniProt Q6EEV4, sequence (Q6EEV4 whole entry, looked up): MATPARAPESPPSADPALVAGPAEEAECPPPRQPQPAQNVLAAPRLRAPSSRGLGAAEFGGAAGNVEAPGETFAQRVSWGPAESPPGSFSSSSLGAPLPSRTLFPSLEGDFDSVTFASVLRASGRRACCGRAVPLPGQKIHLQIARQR
UniProt Q02156, sequence (Q02156 whole entry, looked up): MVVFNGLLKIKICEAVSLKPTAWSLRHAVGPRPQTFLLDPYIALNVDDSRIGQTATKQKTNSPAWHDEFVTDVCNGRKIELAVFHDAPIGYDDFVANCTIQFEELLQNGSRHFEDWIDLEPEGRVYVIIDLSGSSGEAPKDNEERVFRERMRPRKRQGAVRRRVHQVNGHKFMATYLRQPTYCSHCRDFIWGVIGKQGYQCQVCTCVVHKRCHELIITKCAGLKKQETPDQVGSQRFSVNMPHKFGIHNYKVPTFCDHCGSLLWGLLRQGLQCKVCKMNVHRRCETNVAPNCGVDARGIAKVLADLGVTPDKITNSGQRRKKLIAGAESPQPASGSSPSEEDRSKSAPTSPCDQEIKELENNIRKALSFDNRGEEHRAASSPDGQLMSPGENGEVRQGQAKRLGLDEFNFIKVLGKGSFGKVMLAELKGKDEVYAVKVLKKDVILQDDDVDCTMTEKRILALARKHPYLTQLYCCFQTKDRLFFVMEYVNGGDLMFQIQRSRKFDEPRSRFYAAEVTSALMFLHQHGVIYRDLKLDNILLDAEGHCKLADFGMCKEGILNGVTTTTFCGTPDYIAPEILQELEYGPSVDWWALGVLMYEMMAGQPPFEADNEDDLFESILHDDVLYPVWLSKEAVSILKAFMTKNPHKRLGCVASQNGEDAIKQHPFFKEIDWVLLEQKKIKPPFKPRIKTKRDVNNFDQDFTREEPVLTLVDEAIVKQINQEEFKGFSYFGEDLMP
UniProt P51817, sequence (P51817 whole entry, looked up): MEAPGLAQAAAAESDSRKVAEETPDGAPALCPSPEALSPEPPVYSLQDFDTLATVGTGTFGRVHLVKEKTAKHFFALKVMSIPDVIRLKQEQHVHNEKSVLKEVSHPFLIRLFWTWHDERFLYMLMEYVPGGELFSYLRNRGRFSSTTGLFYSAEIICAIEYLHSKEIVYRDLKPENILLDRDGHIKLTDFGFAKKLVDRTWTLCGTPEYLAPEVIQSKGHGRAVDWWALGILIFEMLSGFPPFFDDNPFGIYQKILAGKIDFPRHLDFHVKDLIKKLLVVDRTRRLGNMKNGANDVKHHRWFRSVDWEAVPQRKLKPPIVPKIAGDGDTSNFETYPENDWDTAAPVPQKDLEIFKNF
UniProt O75365, sequence (O75365 whole entry, looked up): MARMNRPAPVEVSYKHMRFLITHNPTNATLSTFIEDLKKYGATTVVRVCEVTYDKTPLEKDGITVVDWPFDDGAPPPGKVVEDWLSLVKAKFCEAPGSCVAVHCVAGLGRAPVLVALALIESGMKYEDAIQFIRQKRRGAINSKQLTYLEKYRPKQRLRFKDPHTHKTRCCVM
UniProt P60484, sequence (P60484 whole entry, looked up): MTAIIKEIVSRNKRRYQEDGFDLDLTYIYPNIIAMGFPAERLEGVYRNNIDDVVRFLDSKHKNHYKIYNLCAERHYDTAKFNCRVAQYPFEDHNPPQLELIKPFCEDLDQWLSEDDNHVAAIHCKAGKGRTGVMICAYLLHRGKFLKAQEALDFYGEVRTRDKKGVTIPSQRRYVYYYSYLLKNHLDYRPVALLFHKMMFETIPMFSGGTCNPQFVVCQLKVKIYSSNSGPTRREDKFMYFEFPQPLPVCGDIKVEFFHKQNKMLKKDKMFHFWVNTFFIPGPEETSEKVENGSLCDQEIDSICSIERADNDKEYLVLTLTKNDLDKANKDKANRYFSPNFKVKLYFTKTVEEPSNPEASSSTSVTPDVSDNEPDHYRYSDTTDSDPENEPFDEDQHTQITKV
UniProt Q68D20, sequence (Q68D20 whole entry, looked up): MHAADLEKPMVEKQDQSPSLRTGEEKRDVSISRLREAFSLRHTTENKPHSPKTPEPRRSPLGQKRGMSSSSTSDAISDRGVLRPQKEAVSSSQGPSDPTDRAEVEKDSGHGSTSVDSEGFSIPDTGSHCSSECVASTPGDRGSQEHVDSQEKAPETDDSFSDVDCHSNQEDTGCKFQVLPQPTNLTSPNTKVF

Target | log2 fold change (vemurafenib) | log2 fold change (barasertib) | log2 fold change [1] | log2 fold change (rosiglitazone) | log2 fold change [2] | log2 fold change (givinostat) | log2 fold change [3] | log2 fold change [4] | log2 fold change [5] | log2 fold change [6] | log2 fold change [7] | log2 fold change [8] | log2 fold change (volasertib) | log2 fold change [9] | log2 fold change [10] | log2 fold change [11] | log2 fold change (Nexturastat A) | log2 fold change [12] | log2 fold change (epoxomicin) | log2 fold change [13]
PTP4A3 (UniProt O75365) | 0.207 | -0.01 | 0.205 | 0.045 | – | – | – | – | – | – | – | – | – | – | – | – | – | – | – | –
PRKX (UniProt P51817) | – | 0.126 | – | 0.191 | -0.103 | 0.036 | -0.019 | – | – | – | – | – | – | – | – | – | – | – | – | –
PTEN isoform 2 (UniProt P60484) | – | – | – | – | – | -0.086 | -0.071 | -0.035 | 0.13 | 0.064 | -0.016 | 0.024 | 0.05 | -0.016 | -0.098 | – | – | – | – | –
POLR2M (UniProt Q6EEV4) | 0.017 | -0.055 | 0.091 | 0.097 | -0.073 | -0.105 | 0.027 | – | -0.062 | 0.046 | -0.066 | 0.13 | 0.009 | – | – | 0.091 | -0.403 | 0.002 | 0.154 | 0.105
PRKD2 (UniProt M0R346) | – | -0.337 | – | -0.026 | – | – | – | – | – | – | – | – | – | -0.025 | -0.14 | -0.011 | 0.236 | – | -0.072 | –
PSMB9 (UniProt P28065) | -0.08 | 0.12 | -0.043 | -0.057 | – | -0.179 | -0.046 | – | -0.032 | -0.342 | -0.047 | 0.114 | 0.008 | 0.033 | 0.051 | -0.137 | -0.233 | – | 0.049 | –
PMS2CL (UniProt Q68D20) | – | – | – | – | 0.129 | – | – | 0.089 | – | – | – | – | – | – | – | – | -0.109 | -0.126 | 0.126 | –
PCBP2 (UniProt F8VRH0) | -0.235 | -0.201 | 0.139 | -0.042 | -0.199 | 0.04 | 0.043 | – | 0.019 | 0.172 | 0.123 | -0.005 | -0.051 | -0.201 | -0.149 | 0.419 | 0.136 | 0.165 | -0.252 | -0.306
PDE4DIP (UniProt E9PS60) | -0.214 | – | 0.095 | – | – | 0.016 | -0.072 | – | – | 0.013 | – | 0.047 | – | – | – | – | – | – | – | –
PSMD8 (UniProt K7ERW6) | -0.236 | – | 0.027 | – | – | – | – | – | – | -0.283 | – | – | – | – | – | – | – | – | – | –
PHC3 isoform 7 (UniProt Q8NDX5) | – | 0 | – | 0.066 | 0.116 | 0.17 | -0.113 | – | 0.088 | 0.266 | 0.096 | 0.076 | -0.163 | – | – | 0.102 | -0.43 | 0.178 | 0.254 | –
PCF11 (UniProt O94913) | -0.058 | -0.168 | -0.078 | 0.314 | -0.3 | – | – | 0.045 | 0.019 | -0.018 | 0.006 | -0.014 | -0.114 | 0.038 | -0.03 | – | – | – | – | –
PPP2R5B (UniProt Q15173) | -0.104 | 0.009 | 0.128 | 0.11 | -0.013 | 0.083 | 0.025 | – | -0.131 | – | 0.104 | -0.348 | -0.173 | 0.015 | -0.529 (active) | – | – | 0.021 | – | -0.05
PDE4A (UniProt P27815) | 0.006 | 0.049 | 0.082 | 0.078 | – | 0.015 | 0.099 | -0.028 | -0.047 | 0.062 | 0.024 | – | -0.331 | – | – | – | 0.061 | – | -0.124 | –
PCBP2 (UniProt F8VZX2) | – | -0.173 | – | 0.065 | -0.098 | 0.009 | 0.073 | -0.14 | – | 0.005 | – | – | – | – | – | – | – | 0.075 | – | 0.098
PRKCE (UniProt Q02156) | 0.077 | 0.013 | 0.036 | 0.068 | -0.02 | -0.393 (active) | -0.054 | – | -0.012 | 0.048 | 0.085 | -0.051 | -0.125 | -0.067 | -0.16 | 0.041 | -0.242 | 0.099 | 0.036 | -0.106
PHRF1 (UniProt Q9P1Y6) | – | – | – | – | 0.146 | 0.034 | 0.035 | -0.052 | -0.034 | – | -0.058 | – | 0.373 | – | – | – | – | – | – | –
POLR2E (UniProt P19388) | 0.031 | -0.03 | 0.034 | 0.01 | 0.099 | -0.007 | -0.104 | -0.094 | 0 | -0.091 | 0.018 | 0.027 | -0.067 | 0.015 | 0.09 | – | 0.005 | 0.018 | 0.065 | 0.092
PIM1 isoform 2 (UniProt P11309) | – | – | – | – | -0.566 | – | – | – | – | – | – | – | – | -0.068 | 2.26 (active) | – | – | – | – | –
PSMA3 (UniProt G3V4X5) | -0.012 | 0.103 | 0.084 | 0.122 | – | – | – | -0.046 | -0.117 | 0.184 | 0.013 | – | 0.139 | – | – | – | – | – | – | –
